MCF10A rereplic – A quantitative high throughput screen for small molecules that induce DNA re-replication in MCF 10a normal breast cells | MCF 10A DNA re-replication, Hoechst nuclear intensity, 48 h | Potency, µM (top dose mostly 46.1 µM), usual class: activators | actives 2.9% (n = 350,000) | AID 624296, 2012; further: nearly all actives have a fitted effect of over 50% in size
TDP1 cell CPT – qHTS for Inhibitors of human tyrosyl-DNA phosphodiesterase 1 (TDP1): qHTS in cells in presence of CPT; chicken DT40 Tdp1-/-;hTDP1 cells + 20 nM CPT, ATP luminescence, 48 h; Potency, µM (doses to about 46.2 µM), most hits filed as inhibitors; AID 686979, 2013; actives 12% (n = 420,000); further: nearly all actives have a fitted effect of over 55% in size
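Chicken DT40 Tdp1-/- cells stably complemented with human TDP1 were seeded at 400 cells/well in medium containing 20 nM camptothecin, exposed to pin-transferred compounds, and grown at 37 °C for at least 48 hr. Viability was read as ATP luminescence.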
DT40 TDP1 no CPT – qHTS for Inhibitors of human tyrosyl-DNA phosphodiesterase 1 (TDP1): qHTS in cells in absence of CPT; DT40 Tdp1-/- hTDP1 cells, no CPT, ATP luminescence, 48 h; Potency, µM (titrated, usually from 46.2 µM), usual class: inhibitors; actives 15% (n = 420,000); further: nearly all actives have a fitted effect of over 55% in size
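Camptothecin absent (DMSO only). Human TDP1-complemented DT40 knockout cells, 400 cells/well, 37 °C for minimum 48 hr; ATP measured via CellTiter-Glo, 30 min dark incubation, luminescence.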
IL1B secr inh – qHTS for Inhibitors of Inflammasome Signaling: IL-1-beta AlphaLISA Primary Screen; THP-1 LPS/ATP IL-1B secretion, AlphaLISA, 16 h; stronger effect = lower value; activity change, % at 57.5 µM; actives 4.7% (n = 360,000); AID 743279, 2014; in the data active means activity change below about -50%; inconclusive means mostly about -30% to -49%
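THP-1 cells pretreated 1 hr with compounds (up to 57.5 uM final), then stimulated with LPS (250 ng/mL final) plus ATP (1.25 mM final); secreted IL-1B measured by AlphaLISA after 16 hr, decreased signal indicating inhibition.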
SW480 rerep – A quantitative high throughput screen for small molecules that induce DNA re-replication in SW480 colon adenocarcinoma cells; SW480 DNA re-replication, Hoechst DNA content imaging, 48 h; Potency, µM (series often up to 46.1 µM), hits mostly activators; actives 1.8% (n = 340,000); AID 624297, 2012; further: nearly all actives have a fitted effect of over 55% in size
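DNA re-replication was detected as more nuclei of elevated Hoechst intensity after 48 hr exposure to compound (23 nL pinned per well of 250 cells).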
BCR signal inh – qHTS Assay to Find Inhibitors of Chronic Active B-Cell Receptor Signaling | ABC-DLBCL IkBa-CBG/CBR reporter, luminescence ratio, 4 h | Potency, µM (titrated, usually from 46.1 µM), usual class: inhibitors | actives 0.05% (n = 340,000) | AID 493014, 2011; active means well fitted inhibition curve with a large enough effect in the signal ratio, with a control signal flat, not every such curve was filed as active; inconclusive means small, poorly fitted or top-dose-only effect, or effect the other way, or a change in a side signal; the % refers to the signal ratio
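TMD8 human ABC-DLBCL cells with doxycycline-inducible IκBα–green luciferase fusion and unfused red luciferase, in 0.5% FBS medium; compounds up to 46 uM, 4 h at 37C. Green/red luminescence ratio, filter-overlap corrected, fitted to concentration-response curves.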
Hits are given with their value; – = inactive; ? = inconclusive; · = no result given; [ ] = remark or other dose. Shown are actives, neighbours in structure and some others; about 19% of the full set was active somewhere. Unless noted, the call rests on the fitted dose curve; in most records, active means well fitted curve in the direction sought with a large enough effect; inconclusive means small, poorly fitted or top-dose-only effect, or another doubt; inactive means no such curve, though single readings can be large; an effect the other way counts as inactive or inconclusive.

SMILES | MCF10A rereplic | TDP1 cell CPT | DT40 TDP1 no CPT | IL1B secr inh | SW480 rerep | BCR signal inh
Cc1cc(SCc2ccccc2)nc(=O)[nH]1 | – | – | – | – | – | –
N#CC1(NC(=O)CN2C(=O)NC(c3ccccc3)(c3ccccc3)C2=O)CCCC1 | – | – | – | – | – | –
Cc1csc(N=Cc2ccc([N+](=O)[O-])o2)n1 | · | 14.6µM | 10.3µM | – | · | ·
COc1cccc(Nc2cc(N3CCOCC3)c3nonc3c2[N+](=O)[O-])c1 | – | 21µM | 18µM | – | – | –
CN(C)c1nc(-c2ccoc2)nc2ccccc12 | · | – | – | · | · | ·
COc1ccccc1N(Cc1ccccc1)S(=O)(=O)c1cccc(C(=O)Nc2ccc(C(C)=O)cc2)c1 | – | – | ? | – | – | –
CCOC(=O)N1CCN(C(=O)CS(=O)(=O)c2cn(Cc3ccc(Cl)cc3)c3ccccc23)CC1 | – | 23µM | 16µM | – | – | –
CC(C)(C)S(=O)(=O)N1C[C@H]2CC/C=C\C/C=C\2[C@@H]1CCO | · | 20.6µM | 13µM | – | · | ·
Nc1nnnn1CC(=O)N/N=C/c1ccccn1 | ? | – | – | – | – | –
Cc1cccc(C(=O)OCC(=O)c2c(N)n(CC(C)C)c(=O)n(C)c2=O)c1O | – | 23µM | 23µM | – | – | ?
O=C(c1ccncc1)N1CCN(c2cc(-c3ccccc3)nc3cc(-c4cccc(Cl)c4)nn23)CC1 | · | 11.6µM | 7.31µM | – | · | ·
Cc1ccccc1OCC(=O)Nc1sc2c(c1C(=O)OC(C)C)CCCC2 | · | – | – | · | · | ·
CC(C)(C)C(=O)N1CCC2CC1c1cc(-c3ccc4c(c3)OCO4)ccc12 (centres undefined) | · | ? | 23µM | – | · | ·
CCN(CC1CCCN(CCc2cccc(OC)c2)C1)C(=O)C=C(C)C (centres undefined) | – | – | – | – | – | –
Cn1cnc(S(=O)(=O)Nc2ccc(OC(F)(F)F)cc2)c1 | – | – | – | – | – | –
O=C(COc1ccccc1)N(Cc1cccnc1)c1nc2c(F)cc(F)cc2s1 | · | – | ? | · | · | –
COCCNC(=O)C1CCCN(Cc2ccccc2F)CC1 (centres undefined) | · | – | – | – | · | ·
CCCCOc1ccc(C(=O)N/C(=C/C=C/c2ccccc2)C(=O)NCCO)cc1 | ? | – | – | -52.6 | – | ?
CCCCn1c(N)c(N(CCC)C(=O)C2CCCC2)c(=O)[nH]c1=O | – | – | – | – | – | –
Cc1cc(C(=O)CSc2nnc(Nc3ccccc3)s2)c(C)n1CC1CCCO1 (centres undefined) | – | 12µM | ? | ? | ? | ?
COc1cc(C(=O)Nc2ccc3oc(-c4cccnc4)nc3c2)cc(OC)c1OC | ? | 5.6µM | 21µM | – | – | ?
C/C=C(\C)C(=O)NCCN1Cc2ccccc2OC(c2ccccc2OC)C1 (centres undefined) | · | –[9.04 µM] | – | · | · | ·
Cc1ccc(NC(=O)c2ccc(S(=O)(=O)N(C)c3ccccc3)cc2)cc1S(=O)(=O)N1CCOCC1 | – | 23.1µM | ? | – | – | ·
CCOc1ccc2nc(SC3CC(=O)N(c4ccccc4)C3=O)sc2c1 (centres undefined) | ? | 2.9µM | 3.7µM | – | ? | ?
Cc1ccc(Nc2nc(N)c([N+](=O)[O-])c(N3CCOCC3)n2)cc1C | – | 23.1µM | 20.6µM | – | – | –
